35 compounds from PubChem BioAssay AID1963321 (National Center for Advancing Translational Sciences (NCATS), 2024) can be followed below.

SMILES strings stand for the structures. Results filed as inconclusive are left out. Entries that show only a call come without a potency. Active and inactive are the calls of the source. Calls come from the whole dose curve.

This assay deals with cAMP-dependent protein kinase catalytic subunit alpha (Homo sapiens) (UniProt P17612). In words: Protein Kinase A (PKA-HiBiT) enzymatic inhibition screen - Functional assay. An outline of the steps: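 PKA-N-HiBiT enzyme (10 nM final) with 87.5 uM ATP preincubated 30 min at room temperature with compounds. Kemptide substrate then added for 3 h; residual ATP read by Kinase-Glo Plus luminescence, H-89 as positive control.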
In general terms: With HiBiT, luminescence reflects the tagged protein that the partner subunit can reach.

Take `O=C(O)C1(Cc2cccc(Nc3nccs3)n2)CCC(Oc2cccc(Cl)c2F)CC1` (stereo not given): the Potency result was “inactive”.

Regarding `CSc1cccc(Nc2ncc3cc(-c4c(Cl)cccc4Cl)c(=O)n(C)c3n2)c1`, the Potency result is “inactive”.

In the case of `CCN1CCN(Cc2ccc(NC(=O)c3ccc(C)c(NC(=O)c4cncc(-c5cccs5)c4)c3)cc2C(F)(F)F)CC1`, the Potency result was “inactive”.

Turning to `COc1cc(NC(=O)c2cccc(-n3cc(NC(=O)Nc4cccc(C)c4)cn3)c2)cc(OC)c1OC`, the Potency result is “inactive”.

Take `Cc1nc2ccc(-n3ncc(C(=O)c4cc5ccccc5[nH]4)c3N)cc2[nH]1`: the Potency result was “inactive”.

For `S=C(NCc1ccc2c(c1)OCO2)N1CCN(c2ncnc3c2oc2ccccc23)CC1`, the Potency result is “inactive”.

As to `Cc1[nH]c2ccccc2c1C1=C(NCCc2ccc(F)cc2)C(=O)N(C)C1=O`, the Potency entry is “inactive”.

Take `O=C1CCC(N2C(=O)c3ccccc3C2=O)C(=O)N1` (stereo not given): the Potency entry is “inactive”.

In the case of `Cc1cc(NC(=O)c2ccc(C)c(Nc3nccc(-c4cccnc4)n3)c2)cc(-n2cnc(C)c2)c1`, the Potency entry is “inactive”.

`CNC(=O)c1ccccc1Nc1nc(Nc2ccc(N3CCOCC3)cc2OC)ncc1Cl`: the Potency entry was “inactive”.

Regarding `Cc1ncc(NC(=O)c2ccc(CN3CCN(C)CC3)c(C(F)(F)F)c2)cc1Nc1nccc(-c2cccnc2)n1`, the Potency entry is “inactive”.

For the compound `Cc1ccc(C(=O)Nc2ccc(Oc3cc4cnn(C)c4cc3-c3cn[nH]c3)c(F)c2)c(=O)n1-c1ccc(F)cc1`, the Potency entry was “inactive”.

Consider `Cc1cc(Nc2ncc3cc(-c4c(Cl)cccc4Cl)c(=O)n(C)c3n2)ccc1F`, for which the Potency entry is “inactive”.

Regarding `Cn1cc(-c2cc3c(N4CCN(c5ncc([C@@](C)(N)c6ccc(F)cc6)cn5)CC4)ncnn3c2)cn1`, the Potency result was “inactive”.

For `CNc1ncc2cc(-c3cc(NC(=O)NCCC(C)(C)C)c(F)cc3C)c(C)nc2n1`, the Potency result was “inactive”.

With `C#Cc1cccc(Nc2ncnc3cc4c(cc23)OCCOCCOCCO4)c1`, the Potency result is “inactive”.

As to `CCN(CC)CCOc1ccc(Nc2ncc3cc(-c4c(Cl)cccc4Cl)c(=O)n(C)c3n2)cc1`, the Potency entry was “inactive”.

`Cc1[nH]nc2ncc(C(=O)N3CCC[C@H]3c3ccc(Cl)cc3)cc12`: the Potency entry is “inactive”.

On to `Nc1nc(NCCNc2ncc(-n3ccnc3)c(-c3ccc(Cl)cc3Cl)n2)ccc1[N+](=O)[O-]`, for which the Potency result is “inactive”.

On to `N#Cc1cccc(-c2c[nH]c3ncnc(N4CCOCC4)c23)c1`, for which the Potency result is “inactive”.

With `Cc1ccc(NC(=O)N2CCN(c3nc(N)nc4sc(-c5cccnc5)nc34)CC2)cc1`, the Potency entry was “inactive”.

With `Cc1nc(NC(=O)N2CCC[C@H]2C(N)=O)sc1-c1ccnc(C(C)(C)C(F)(F)F)c1`, the Potency result was “inactive”.

On to `COc1cc2ncnc(Oc3cccc(NC(=O)Nc4cc(C(C)(C)C(F)(F)F)on4)c3)c2cc1OC`, for which the Potency result was “inactive”.

For `CC[C@@](C)(Nc1ccnc(-c2c[nH]c3ncccc23)n1)C(=O)NCC(F)(F)F`, the Potency entry was “inactive”.

In the case of `Cc1cc(F)ccc1-c1nc(NC(CO)CO)nc2c1ccc(=O)n2-c1c(F)cccc1F`, the Potency result is “inactive”.

`O=C1C(c2c(O)[nH]c3ccccc23)=Nc2ccccc21`: the Potency result is “inactive”.

As to `Cc1cc(F)ccc1-c1nc(NCCN=C(N)NC#N)nc2c1ccc(=O)n2-c1c(F)cccc1F`, the Potency entry was “inactive”.

Take `FC(F)(F)c1ccc(/C=C/c2nc(COc3ccc(CCCCn4ccnn4)cc3)co2)cc1`: the Potency entry is “inactive”.

As for `O=C(NC1CCNCC1)c1[nH]ncc1NC(=O)c1c(Cl)cccc1Cl`, the Potency entry was “inactive”.

With `Cc1ccc(NC(=O)c2ccc(CN3CCN(C)CC3)cc2)cc1Nc1nc(-c2cccnc2)cs1`, the Potency result is “inactive”.

`COc1cc2c(Oc3ccc(NC(=O)C4(C(=O)Nc5ccc(F)cc5)CC4)cc3F)ccnc2cc1OCCCN1CCOCC1`: the Potency entry is “inactive”.

`CO[C@H]1/C=C/O[C@@]2(C)Oc3c(C)c(O)c4c(O)c(c(/C=N\N5CCN(C6CCCC6)CC5)c(O)c4c3C2=O)NC(=O)/C(C)=C\C=C\[C@H](C)[C@H](O)[C@@H](C)[C@@H](O)[C@@H](C)[C@H](OC(C)=O)[C@@H]1C`: the Potency result was “inactive”.

For `COC(=O)Nc1ccc(-c2nc(N3CCOCC3)c3cnn(C4CCN(C(=O)OC)CC4)c3n2)cc1`, the Potency entry is “inactive”.

For `COc1cc2c(cc1OC)-c1[nH]nc(Nc3cccc(F)c3)c1C2`, the Potency result was “inactive”.

For `COc1cc(N2CCC(O)CC2)ccc1Nc1nc(Nc2ccccc2S(=O)(=O)C(C)C)c2[nH]cnc2n1`, the Potency entry is “inactive”.
